From PubChem BioAssay (NCATS)
Inconclusive results are not listed. A call without a number means that no potency is given here. Active and inactive are the calls of the source. Calls come from the whole dose curve; as a rule, active = well fitted inhibition curve with a large enough effect; inconclusive = small, poorly fitted or top-dose-only effect; inactive = no such curve, though single readings can be large or run the other way.

molecular target: Retinaldehyde dehydrogenase 3 (Homo sapiens) (UniProt P47895); assay: qHTS for Inhibitors of the Aldehyde Dehydrogenase Family (ALDH1A3) Primary screen (AID 2061315); settings: ALDH inhibition qHTS; series mostly up to 56 µM

Row | Compound | Potency
1 | COc1cccc(NC(=S)N2CCN(c3ccc4ccccc4n3)CC2)n1 | inactive
2 | CC(C)(C)OC(=O)N[C@@H](Cc1ccc(OS(=O)(=O)c2cccc3cnccc23)cc1)C(=O)N1CCCN(C(=O)OC(C)(C)C)CC1 | inactive
3 | O=C1NC(=O)/C(=C/c2cccn2-c2ccc(P(=O)(O)O)cc2)N1 | inactive
4 | O=C(Nc1ccc2c(c1)OCCO2)c1ccc(-c2nc3ccccc3[nH]2)cc1 | inactive
5 | Cc1noc(C)c1C(=O)N1CCC2(CCCN(C(c3ccccc3)c3ccccc3)C2)CC1 | inactive
6 | Cc1cc(NS(=O)(=O)c2ccc(NC(=O)Cc3ccc(Cl)c(Cl)c3)cc2)on1 | inactive
7 | CC(=O)C1CCN(c2ncc(-c3ccc4c(c3)OCCCO4)s2)CC1 | inactive
8 | Cc1cccc(-n2cnc3cc(C(=O)N4CCN(C)CC4)ccc32)c1 | inactive
9 | Cc1cc2c(s1)c1cnn(Cc3cc(OC(F)(F)F)ccc3F)c(=O)c1n2C | inactive
10 | NCCC(=O)Nc1cccc(-c2nn3c(=O)cc(N4CCNCC4)nc3s2)c1 | inactive
11 | C[C@@H]1O[C@@H](O[C@@H]2[C@@H](O)[C@H](O[C@H]3CC[C@@]4(C)C(CC[C@]5(C)C4CC=C4[C@@H]6CC(C)(C)CC[C@]6(C(=O)O[C@@H]6O[C@H](CO)[C@@H](O)[C@H](O)[C@H]6O)CC[C@]45C)C3(C)C)O[C@H](C(=O)O)[C@H]2O)[C@H](O)[C@H](O)[C@H]1O (some centres undefined) | inactive
12 | Cc1cccc(-n2cnc3cc(C(=O)N4CCCC4)ccc32)c1 | inactive
13 | Cc1ccc(-c2ccc(=O)n(CCNCCc3ccccc3)n2)cc1 | inactive
14 | CCOC(=O)c1cccc(NC(=O)Nc2nnc(-c3ccncc3)s2)c1 | inactive
